Only some compounds are listed: those with a hit (about 7.3% of all), similar ones and a draw of the others.
NPC1 promoter act = qHTS Assay for NPC1 Promoter Activators | Huh7 NPC1 promoter luciferase reporter, 24 h | Potency, µM (highest dose often 9.22 µM), inactives show top-dose activation, usual class: activators | 320,000 tested, 2.4% active | AID 485313, 2010; note: % of control where 0% means no effect; nearly all actives have a fitted effect of over 60% in size
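Quantitative HTS used a cell-based reporter: Huh7 cells stably bearing the NPC1 promoter upstream of luciferase were treated with compounds for 24 h, and promoter activation was read as luminescence.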
p53 reactivator = qHTS assay for re-activators of p53 using a Luc reporter. H1299 p53-A138V BP100-luciferase reporter, luminescence, 24 h. Potency, µM (doses to about 92.2 µM), for inactives: at the top dose activity change, positive = activation, most hits filed as activators. 320,000 tested, 0.063% active. AID 504706, 2011; note: % of control where 0% means no effect; nearly all actives have a fitted effect of over 45% in size
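p53-null H1299 cells stably carrying temperature-sensitive p53-A138V and a BP100-luciferase reporter were pinned with compounds (4-point, 1:5 series) and held 24 hrs at 37 deg C. Luminescence was read 10 min after detection reagent.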
FLuc modulator = qHTS profiling assay for firefly luciferase inhibitor/activator using purifed enzyme and Km concentrations of substrates (counterscreen for miR-21 project); Luciferin 4-monooxygenase (Photinus pyralis), P08659; purified FLuc, Km substrates, luminescence inhibition; Potency, µM (doses to about 57.5 µM), without a hit: top-dose activity change, negative = inhibition, actives largely listed as inhibitors; 360,000 tested, 6.9% active; AID 588342, 2011;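 note: plate controls were vehicle for no effect and reference inhibitor for full effect; nearly all actives have a fitted effect of over 55% in size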
Target sequence (P08659 whole entry, looked up): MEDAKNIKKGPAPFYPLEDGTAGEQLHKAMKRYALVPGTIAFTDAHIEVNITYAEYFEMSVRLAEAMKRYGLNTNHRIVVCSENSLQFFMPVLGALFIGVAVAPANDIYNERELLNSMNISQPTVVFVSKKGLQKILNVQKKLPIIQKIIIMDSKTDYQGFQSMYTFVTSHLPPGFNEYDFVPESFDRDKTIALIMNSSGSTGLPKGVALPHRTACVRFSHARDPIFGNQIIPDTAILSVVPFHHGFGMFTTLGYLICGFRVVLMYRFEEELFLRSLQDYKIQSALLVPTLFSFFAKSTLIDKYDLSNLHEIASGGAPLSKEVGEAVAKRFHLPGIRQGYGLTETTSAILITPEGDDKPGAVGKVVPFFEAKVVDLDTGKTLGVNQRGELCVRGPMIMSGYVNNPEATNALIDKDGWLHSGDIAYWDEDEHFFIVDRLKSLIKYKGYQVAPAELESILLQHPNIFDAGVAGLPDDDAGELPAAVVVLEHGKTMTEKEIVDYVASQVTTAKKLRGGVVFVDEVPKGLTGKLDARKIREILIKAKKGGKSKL
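Purified P. pyralis luciferase (10nM final) with 10uM D-luciferin and 10uM ATP (Km levels) in 50mM Tris acetate pH 7.5, 10mM Mg acetate, 0.01% Tween-20, 0.05% BSA; qHTS 6-point titration, ~60 µM downward; luminescence read.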
SMN2 splice enh = qHTS Assay for Enhancers of SMN2 Splice Variant Expression | HEK293 SMN2-luciferase splicing reporter, luminescence, 30-36 h | Potency, µM (series often up to 46.1 µM), inactives show top-dose activity change, positive = activation, actives largely listed as activators | 210,000 tested, 2.8% active | AID 1458, 2008; note: % of control where 0% means no effect; nearly all actives have a fitted effect of over 55% in size
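qHTS luciferase splicing reporter: luminescence rises when SMN2 exon 7 is included in transfected HEK293 cells. Compound exposure lasted 30-36 h at 37C, with 4.5 mM final sodium butyrate as control, followed by a ONE-Glo read.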
ELG1 genotox = qHTS screen for small molecules that induce genotoxicity in human embryonic kidney (HEK293T) cells expressing luciferase-tagged ELG1; HEK293T ELG1-luciferase reporter, luminescence, 16 h; Potency, µM (doses to about 46 µM), for inactives: at the top dose activity change, positive = activation, hits mostly activators; 330,000 tested, 1.3% active; AID 504466, 2011; note: % of control where 0% means no effect; nearly all actives have a fitted effect of over 60% in size
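16 hr compound incubation (37 °C, 5% CO2) of HEK293T cells carrying luciferase-tagged ELG1; luciferase then measured by ONE-Glo luminescence after 30 min at RT.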
Rab9 prom act = qHTS Assay for Rab9 Promoter Activators. Huh7 Rab9 promoter-luciferase reporter, luminescence, 24 h. Potency, µM (doses to about 9.22 µM), without a hit: top-dose activation, negative = inhibition, hits mostly activators. 320,000 tested, 2.8% active. AID 485297, 2010; note: % of control where 0% means no effect; nearly all actives have a fitted effect of over 60% in size
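Huh7 cells stably carrying Rab9 promoter–luciferase reporter, plated 1500 cells/well, compound added after 2 h and incubated 24 h at 37 °C; luciferase luminescence then read after 10 min with detection reagent.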
Active calls of the source: *; [ ] = remark or other dose. Calls come from the whole dose curve; as a rule, active = well fitted curve in the direction sought with a large enough effect; inconclusive = small, poorly fitted or top-dose-only effect, or another doubt; inactive = no such curve, though single readings can be large; an effect the other way counts as inactive or inconclusive. Potency is the fitted concentration of half-maximal effect.

Results for O=c1c2ccccc2n(Cc2c(F)cccc2Cl)c(=O)n1Cc1ccccc1 ?
FLuc modulator: -10%; SMN2 splice enh: 9%

Results for CCCn1c(SCc2nc(-c3ccc(OC)cc3OC)no2)nnc1-c1ccc(Cl)cc1 ?
FLuc modulator: inconclusive; SMN2 splice enh: -10%

How did CCC(C)C(=O)Nc1nccs1 (stereo not drawn) do in these assays?
NPC1 promoter act: 9%; p53 reactivator: 1%; FLuc modulator: inconclusive; ELG1 genotox: 11%; Rab9 prom act: 3%

How did COc1ccc(Nc2cnn(-c3nc4ccccc4s3)c(=O)c2Cl)cc1 do in these assays?
NPC1 promoter act: inconclusive; p53 reactivator: -18%; FLuc modulator: 11µM*; SMN2 splice enh: 10µM*; ELG1 genotox: inconclusive; Rab9 prom act: inconclusive

How did CCCCCCN do in these assays?
SMN2 splice enh: -1%

How did CCc1cccc(CC)c1NC(=O)c1c(C)oc2ccc(O)c(CN3CCN(C)CC3)c12 do in these assays?
FLuc modulator: 4%; SMN2 splice enh: -2%

Results for O=C(NC(=S)Nc1ccc([N+](=O)[O-])cc1O)C1CCCCC1 ?
NPC1 promoter act: 11%; p53 reactivator: -3%; FLuc modulator: inconclusive; ELG1 genotox: -6%; Rab9 prom act: 8%

Results for Cc1ccc(CN(Cc2cc3cccc(C)c3[nH]c2=O)C(=S)NCCCN(C)C)cc1 ?
NPC1 promoter act: -1%; p53 reactivator: -2%; FLuc modulator: 1%; SMN2 splice enh: -37%; ELG1 genotox: 2%; Rab9 prom act: -1%

How did Cc1ccc2nc(NC(=O)c3ccc(Br)o3)sc2c1 do in these assays?
NPC1 promoter act: 1.4µM*; FLuc modulator: 1.3µM*; ELG1 genotox: inconclusive; Rab9 prom act: 1.1µM*

How did Cc1ccc(OCCSc2ncnc3nc[nH]c23)cc1 do in these assays?
NPC1 promoter act: inconclusive; p53 reactivator: inconclusive; FLuc modulator: 13µM*; SMN2 splice enh: 11%; ELG1 genotox: 9.2µM*; Rab9 prom act: 2.5µM*

Results for O=c1c2c3c(sc2nc2n1CCC2)CCCC3 ?
NPC1 promoter act: -5%; p53 reactivator: -1%; FLuc modulator: 1%; ELG1 genotox: 0%; Rab9 prom act: 2%

How did O=C(Nc1nnc(SCC(=O)N2CCOCC2)s1)c1ccccc1 do in these assays?
NPC1 promoter act: 30%; p53 reactivator: inconclusive; FLuc modulator: 2.7µM*; SMN2 splice enh: 14µM*; ELG1 genotox: inconclusive; Rab9 prom act: inconclusive

What do the screens show for `Nc1nonc1C(=O)N/N=C/c1cc2c(cc1[N+](=O)[O-])OCO2`?
NPC1 promoter act: -6%; p53 reactivator: 0%; FLuc modulator: -1%; ELG1 genotox: 10%; Rab9 prom act: 4%

Results for Cc1ccc(CNC(=O)CCc2nnc3n(C)c(=O)c4sccc4n23)cc1 ?
FLuc modulator: -4%; SMN2 splice enh: -1%

What do the screens show for `CCc1ccc(C(=O)CN2CCSC2=N)cc1`?
NPC1 promoter act: 1.6µM*; p53 reactivator: inconclusive; FLuc modulator: 3µM*; SMN2 splice enh: inconclusive; ELG1 genotox: inconclusive; Rab9 prom act: 0.71µM*

Results for O=C(NCc1ccccc1)Nc1cccn(Cc2ccccc2Cl)c1=O ?
NPC1 promoter act: -14%; p53 reactivator: -2%; FLuc modulator: 8.5µM*; SMN2 splice enh: -39%; ELG1 genotox: 7%; Rab9 prom act: -18%

Results for Cc1c(NS(=O)(=O)c2ccc(C(C)(C)C)cc2)c(=O)n(-c2ccccc2)n1C ?
FLuc modulator: -9%; SMN2 splice enh: 7%

What do the screens show for `CCn1nnc2cc(C(=O)Nc3cccc(Cl)c3C)ccc21`?
FLuc modulator: 4%
